Inconclusive results are not listed. Active and inactive are the calls of the source. Calls follow the shape of the dose curve; as a rule, active = well fitted cell-killing curve with a large enough effect; inconclusive = small, poorly fitted or top-dose-only effect, or effect the other way; inactive = no such curve, though single readings can be large or run the other way. Positions of bridges follow the written chain, without caps; N, C: chain ends. Non-standard residues stand in square brackets, D forms with d. Residues, ends and D or L forms follow the SMILES beside them. ξ: configuration not given here. *: point of attachment. Octanoyl(6-Me) = CCC(C)CCCCC(=O)*; ξThr(3R) = C[C@@H](O)C(N)C(=O)O; dDab = NCC[C@@H](N)C(=O)O; Dab = NCC[C@H](N)C(=O)O

Test [1] is described as follows: Quantitative High-Throughput drug screen in 47 multiple myeloma cell lines against the NCATS MIPE library collection: XG1_PLB cell viability assay (AID 1919866). Also: nearly all actives have a fitted effect of over 35% in size. Also: potency is read from the fitted curve at half-maximal effect. The gist of the method:
(§1)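 Readout: median RLU from CellTiter-Glo after 5 min at room temperature. Preceding step was 48 h drug treatment of 500 cells/well at 37 °C, 5% CO2, with DMSO-only and media-only control wells.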

Test [2] in a line: Quantitative High-Throughput drug screen in 47 multiple myeloma cell lines against the NCATS MIPE library collection: VP6_DJ cell viability assay (AID 1919867). Also: nearly all actives have a fitted effect of over 40% in size. Also: potency is read from the fitted curve at half-maximal effect. The gist of the method: as §1
The nature of test [3]: Quantitative High-Throughput drug screen in 47 multiple myeloma cell lines against the NCATS MIPE library collection: PE2_PLB cell viability assay (AID 1919869). Also: nearly all actives have a fitted effect of over 35% in size. Also: potency is read from the fitted curve at half-maximal effect. The method, boiled down:
as §1

Test [4] is described as follows: Quantitative High-Throughput drug screen in 47 multiple myeloma cell lines against the NCATS MIPE library collection: RPMI8226_ATCC cell viability assay (AID 1919871). Also: nearly all actives have a fitted effect of over 30% in size. Also: potency is read from the fitted curve at half-maximal effect. The method, boiled down:
as §1

Test [5] in a line: Quantitative High-Throughput drug screen in 47 multiple myeloma cell lines against the NCATS MIPE library collection: OPM2_DSMZ cell viability assay (AID 1919872). Also: nearly all actives have a fitted effect of over 30% in size. Also: potency is read from the fitted curve at half-maximal effect. The gist of the method: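 Luminescent ATP measurement with CellTiter-Glo gives viability, scaled between DMSO-only wells (100%) and media-only wells (0%). Cells, 500 per well, faced library compounds for 48 hours at 37C.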

Test [6] in a line: Quantitative High-Throughput drug screen in 47 multiple myeloma cell lines against the NCATS MIPE library collection: KMS11_JCRBsus cell viability assay (AID 1919873). Also: nearly all actives have a fitted effect of over 50% in size. Also: potency is read from the fitted curve at half-maximal effect. The method, boiled down:
as §1

Test [7] can be described thus: Quantitative High-Throughput drug screen in 47 multiple myeloma cell lines against the NCATS MIPE library collection: PCM6_Riken cell viability assay (AID 1919870). Also: nearly all actives have a fitted effect of over 30% in size. Also: potency is read from the fitted curve at half-maximal effect. The method, boiled down:
as §1

Test [8] can be described thus: Quantitative High-Throughput drug screen in 47 multiple myeloma cell lines against the NCATS MIPE library collection: UTMC2_PLB cell viability assay (AID 1919868). Also: nearly all actives have a fitted effect of over 55% in size. The conditions noted are these: CellTiter-Glo ATP luminescence, 48 h; viability (% of DMSO control): at 45.8 µM (top of the series). The gist of the method: as §1

As to `Cc1cn([C@@H]2O[C@H](CO)[C@@H](O)[C@H]2F)c(=O)[nH]c1=O`, the Potency entry in test [1], in test [3], in test [4], in test [5] and in test [6] was “inactive” in each case. Besides, the Potency in test [2] was 14.8 µM (active).
As to `CCC(C)CCCCC(=O)N[C@@H](CCN)C(=O)NC(C(=O)N[C@H](CCN)C(=O)N[C@@H]1CCNC(=O)C([C@@H](C)O)NC(=O)[C@@H](CCN)NC(=O)[C@@H](CCN)NC(=O)[C@@H](CC(C)C)NC(=O)[C@H](Cc2ccccc2)NC(=O)[C@H](CCN)NC1=O)[C@@H](C)O` (stereo partly drawn) ({Octanoyl(6-Me)}-[Dab][ξThr(3R)][dDab][dDab][Dab]F[dL][dDab][dDab][ξThr(3R)]; lactam 4-C), the Potency entry in test [1], in test [2], in test [3], in test [7], in test [4] and in test [5] was “inactive” in each case.
With `CC[C@H]1OC(=O)[C@H](C)[C@@H](O[C@H]2C[C@@](C)(OC)[C@@H](O)[C@H](C)O2)[C@H](C)[C@@H](O[C@@H]2O[C@@H](C)C[C@H](N(C)C)[C@@H]2O)[C@](C)(O)C[C@@H](C)C(=O)[C@H](C)[C@@H](O)[C@]1(C)O`, the Potency in test [1] was 4.18 µM (active). The Potency entry in test [2], in test [7], in test [4], in test [5] and in test [6] was “inactive” each time.
Turning to `CCCCOc1ccc(C(=O)Nc2ccc(F)cc2F)cc1`, the Potency result in test [1], in test [3], in test [7], in test [4], in test [5] and in test [6] was “inactive” throughout. The Potency in test [2] is 7.43 µM (active).
Take `CC(=O)OCC(=O)[C@@]12N=C(C)O[C@H]1C[C@H]1[C@@H]3CCC4=CC(=O)C=C[C@]4(C)[C@@H]3[C@@H](O)C[C@@]12C`: the Potency in test [1] is 16.6 µM (active); in test [7] it was 11.8 µM (active); in test [4], 0.469 µM (active); in test [6] it was 0.935 µM (active). The Potency entry in test [3] and in test [5] was “inactive” throughout.
Take `c1ccc2c(Oc3nc(Nc4ccc(N5CCOCC5)cc4)c4ncn(C5CCCCC5)c4n3)cccc2c1`: the Potency in test [1] is 18.7 µM (active); in test [2], 14.8 µM (active). Besides, the Potency entry in test [3], in test [7] and in test [4] was “inactive” throughout.
For `CCOC(=O)C=C[C@H](C[C@@H]1CCNC1=O)NC(=O)[C@@H](CC(=O)[C@@H](NC(=O)c1cc(C)on1)C(C)C)Cc1ccc(F)cc1`, the Potency result in test [1], in test [3], in test [7], in test [4], in test [5] and in test [6] was “inactive” throughout.
Consider `COC(=O)C1C2CC3c4[nH]c5cc(OC)ccc5c4CCN3CC2CC(OC(=O)c2cc(OC)c(OC)c(OC)c2)C1OC` (stereo unspecified), for which the Potency in test [3] is 14.8 µM (active); in test [7], 16.6 µM (active); in test [4], 16.6 µM (active); in test [6] it was 29.6 µM (active). Also, the Potency result in test [5] is “inactive”.
On to `Cc1ccc(-n2[nH]c(C)c(N=Nc3cccc(-c4cccc(C(=O)O)c4)c3O)c2=O)cc1C`, for which the values for the Potency in test [1], in test [3] and in test [6] were 23.5 µM (active), 26.4 µM (active) and 23.5 µM (active), respectively.
On to `N#CC(=C(N)Sc1ccc(N)cc1)c1ccccc1C(F)(F)F`, for which the figures for the Potency in test [1], in test [3] and in test [4] were 2.96 µM (active), 2.96 µM (active) and 13.2 µM (active), respectively. The Potency result in test [7] and in test [5] was “inactive” in each case.
With `CCn1c(=O)c2c(nc(C=Cc3ccc(OC)c(OC)c3)n2C)n(CC)c1=O`, the Potency entry in test [1], in test [7] and in test [6] was “inactive” each time. The Potency in test [3] is 14.8 µM (active).
Turning to `OC[C@H]1OC(O)C[C@@H](O)[C@H]1O` (stereo partly specified), the Potency entry in test [1], in test [8], in test [3], in test [7], in test [4] and in test [5] was “inactive” in each case.
As to `Nc1nc(=O)n([C@H]2C[C@H](O)[C@@H](CO)O2)cc1F`, the Potency in test [1] is 0.0118 µM (active); in test [7], 0.059 µM (active). Further, the Potency result in test [3], in test [4] and in test [5] was “inactive” throughout.
On to `CN(C)CC[C@H](c1ccc(Cl)cc1)c1ccccn1`, for which, in test [1], the Potency is 6.62 µM (active). The Potency entry in test [8], in test [3], in test [7] and in test [5] was “inactive” in each case.
On to `CC(C)(O)CC[C@@H](O)[C@](C)(O)[C@H]1CC[C@@]2(O)C3=CC(=O)[C@@H]4C[C@@H](O)[C@@H](O)C[C@]4(C)[C@@H]3CC[C@]12C`, for which the Potency entry in test [1], in test [3], in test [7], in test [4] and in test [5] was “inactive” throughout.
On to `N#Cc1cc(NC(=O)Nc2nnc(-c3ccncc3)s2)ccc1-c1cn[nH]c1`, for which the Potency entry in test [3], in test [7], in test [4], in test [5] and in test [6] was “inactive” each time.
As to `Oc1ccc([C@@H]2Oc3ccc(O)cc3[C@@H]3CCC[C@@H]32)cc1`, the figures for the Potency in test [5] and in test [6] were 33.2 µM (active) and 7.43 µM (active), respectively.
For the compound `C=C[C@@H]1CN2CCC1C[C@H]2[C@H](O)c1ccnc2ccc(OC)cc12` (stereo partly specified), the Potency result in test [4] and in test [5] was “inactive” in each case.
As for `COc1ccc(S(=O)(=O)Nc2cccnc2Nc2ccc(O)cc2)cc1`, the Potency in test [1] was 0.0166 µM (active); in test [2], 0.187 µM (active); in test [3], 0.148 µM (active); in test [7] it was 0.235 µM (active); in test [4] it was 0.526 µM (active); in test [5], 0.118 µM (active). Also, the Potency in test [6] was 0.0418 µM (active).
As to `CN[C@H](CC(C)C)C(=O)N[C@H]1C(=O)N[C@@H](CC(N)=O)C(=O)N[C@@H]2C(=O)N[C@H]3C(=O)N[C@H](C(=O)N[C@H](C(=O)O)c4cc(O)cc(O)c4-c4cc3ccc4O)[C@H](O)c3ccc(c(Cl)c3)Oc3cc2cc(c3O[C@@H]2O[C@H](CO)[C@@H](O)[C@H](O)[C@@H]2O[C@H]2C[C@](C)(N)[C@H](O)[C@H](C)O2)Oc2ccc(cc2Cl)[C@H]1O`, the Potency result in test [1], in test [3], in test [5] and in test [6] was “inactive” throughout. The Potency in test [2] is 13.2 µM (active).
